The whole screen tested about 5,500 compounds, of which about 2,000 (36%) were called active. Inconclusive results (about 18%) are left out. Cut-off read from the data, not from the text of the source: active = normalized growth mostly below about 0.91 (no sharp cut-off); inconclusive = no clear call, values can overlap the other calls; inactive = mostly above about 0.92. This is one part of the list.
Assay: chemical genetic growth profiling, strain panel (AID 1159580);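 note: tested at 20 µM; growth read once vehicle control cultures reached saturation at 30 °C; 1 = growth at the plate median or of vehicle wells; lower values mean less growth of the strain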
Conditions: S. cerevisiae deletion strains, growth OD

Measured: normalized growth

CC(=O)OC1CC[C@@]2(C)C(CC[C@]3(C)C2CCC2C4CC(C)(C)CCC4(C(=O)O)CC[C@]23C)C1(C)C (stereo not given in full)
inactive: locus YBR021W, strain FUR4, hits give low values 1.02 | locus YBR229C, strain ROT2, hits give low values 0.998 | locus YCL029C, strain bik1, hits give low values 0.968 | locus YDL035C, strain GPR1, hits give low values 1.06 | locus YDL074C, strain BRE1, hits give low values 1.05 | locus YDL101C, strain DUN1, hits give low values 0.985 | locus YDL134C, strain PPH21, hits give low values 1.03 | locus YDL185W, strain tfp1, hits give low values 0.934 | locus YDL192W, strain arf1, hits give low values 1.01 | locus YDR101C, strain arx1, hits give low values 1.02 | locus YDR162C, strain NBP2, hits give low values 1.01 | locus YDR318W, strain mcm21, hits give low values 0.993 | locus YDR388W, hits give low values 0.975 | locus YDR502C, strain sam2, hits give low values 0.999 | locus YER110C, hits give low values 0.971 | locus YER155C, strain BEM2, hits give low values 0.985 | locus YER167W, strain BCK2, hits give low values 0.998 | locus YGL078C, strain dbp3, hits give low values 0.974 | locus YGL086W, strain mad1, hits give low values 1.01 | locus YGL248W, strain PDE1, hits give low values 1.04 | locus YGR135W, strain pre9, hits give low values 0.972 | locus YGR252W, strain gcn5, hits give low values 1.05 | locus YHR030C, strain SLT2, hits give low values 1.01 | locus YHR079C, strain IRE1 (second series), hits give low values 0.975 | locus YHR094C, strain hxt1, hits give low values 0.978 | locus YHR129C, strain ARP1, hits give low values 1.03 | locus YHR200W, strain rpn10, hits give low values 0.999 | locus YIL066C, strain RNR3, hits give low values 1.01 | locus YIL073C, strain SPO22, hits give low values 0.986 | locus YIL125W, strain kgd1, hits give low values 0.979 | locus YIR030C, strain dcg1, hits give low values 0.974 | locus YJL095W, strain BCK1, hits give low values 1.03 | locus YJL134W, strain LCB3, hits give low values 0.994 | locus YJL168C, strain set2, hits give low values 0.977 | locus YJL187C, strain SWE1 (second series), hits give low values 1.01 | locus YJR043C, strain POL32, hits give low values 1.07 | locus YJR075W, strain HOC1, hits give low values 1 | locus YKL009W, strain mrt4, hits give low values 0.966 | locus YKL068W, hits give low values 1.02 | locus YKL085W, strain MDH1 (second series), hits give low values 1.01 | locus YKL085W, strain MDH1, hits give low values 1.01 | locus YKL190W, strain CNB1, hits give low values 0.996 | locus YKR001C, strain vps1, hits give low values 1.01 | locus YLR039C, strain RIC1, hits give low values 1.11 | locus YLR058C, strain SHM2, hits give low values 1.02 | locus YLR102C, strain apc9, hits give low values 0.973 | locus YLR268W, strain sec22, hits give low values 0.998 | locus YLR330W, strain CHS5, hits give low values 0.996 | locus YLR371W, strain rom2, hits give low values 0.968 | locus YLR418C, strain cdc73, hits give low values 1.02 | locus YML016C, strain PPZ1, hits give low values 1 | locus YML032C, strain rad52, hits give low values 0.987 | locus YML124C, strain tub3, hits give low values 0.991 | locus YMR078C, strain ctf18, hits give low values 0.968 | locus YMR223W, strain ubp8, hits give low values 0.976 | locus YMR307W, strain GAS1, hits give low values 1.25 | locus YNL067W, strain RPL9B, hits give low values 0.989 | locus YNL153C, strain GIM3, hits give low values 0.998 | locus YNL233W, strain BNI4, hits give low values 1.03 | locus YNL250W, strain rad50, hits give low values 0.92 | locus YNL271C, strain bni1, hits give low values 0.995 | locus YNL298W, strain CLA4, hits give low values 0.992 | locus YNL307C, strain MCK1, hits give low values 1.01 | locus YNR052C, strain pop2, hits give low values 0.992 | locus YOL006C, strain TOP1, hits give low values 1.25 | locus YOL012C, strain htz1 1.01 | locus YOL147C, strain pex11, hits give low values 0.979 | locus YOR061W, strain CKA2, hits give low values 1 | locus YOR069W, strain VPS5, hits give low values 1 | locus YOR136W, strain idh2, hits give low values 0.983 | locus YOR144C, strain elg1, hits give low values 0.989 | locus YOR184W, strain ser1, hits give low values 1.08 | locus YOR316C, strain cot1, hits give low values 0.964 | locus YPR119W, strain clb2, hits give low values 0.951 | locus YPR141C, strain kar3, hits give low values 0.975 | locus YPR163C, strain tif3, hits give low values 0.985 | locus YPR167C, strain met16, hits give low values 0.99 | strain wtn01, hits give low values 1.01

CC(CC(=O)C(O)C(C)(C)O)C1C(=O)CC2(C)C3=CCC4C(C)(C)C(OC5OCC(O)C(O)C5O)CCC45CC35C(O)CC12C (stereo not given)
inactive: locus YAL021C, strain ccr4, hits give low values 1.01 | locus YAL026C, strain drs2, hits give low values 1.01 | locus YAL030W, strain snc1, hits give low values 1.01 | locus YBL061C, strain skt5, hits give low values 1.01 | locus YBR009C, strain hhf1, hits give low values 1.01 | locus YBR023C, strain chs3, hits give low values 1.02 | locus YBR171W, strain sec66, hits give low values 1.03 | locus YBR231C, strain swc5, hits give low values 1.01 | locus YBR279W, strain paf1, hits give low values 1.02 | locus YCL011C, strain gbp2, hits give low values 1.01 | locus YCL016C, strain dcc1, hits give low values 1.01 | locus YCL061C, strain MRC1, hits give low values 1.01 | locus YCL069W, strain vba3, hits give low values 1 | locus YCR088W, strain abp1, hits give low values 1.02 | locus YDL005C, strain med2, hits give low values 1.01 | locus YDL040C, strain nat1, hits give low values 1.02 | locus YDR001C, strain nth1, hits give low values 1.01 | locus YDR069C, strain doa4, hits give low values 1.01 | locus YDR137W, strain rgp1, hits give low values 0.974 | locus YDR159W, strain sac3, hits give low values 1.02 | locus YDR195W, strain ref2 0.987 | locus YDR297W, strain sur2, hits give low values 1.01 | locus YDR334W, strain swr1, hits give low values 1.02 | locus YDR335W, strain msn5, hits give low values 1.02 | locus YDR392W, strain spt3, hits give low values 1.04 | locus YEL003W, strain gim4, hits give low values 1.01 | locus YEL037C, strain rad23, hits give low values 1.07 | locus YEL061C, strain CIN8 (second series), hits give low values 1.01 | locus YER015W, strain faa2, hits give low values 1.01 | locus YER016W, strain bim1, hits give low values 1.02 | locus YER111C, strain swi4, hits give low values 1.01 | locus YER155C, strain BEM2 (second series), hits give low values 1.02 | locus YFR010W, strain ubp6, hits give low values 1.01 | locus YGL167C, strain pmr1, hits give low values 1.01 | locus YGL173C, strain kem1, hits give low values 1.03 | locus YGL227W, strain vid30, hits give low values 1.01 | locus YGL240W, strain doc1, hits give low values 1.01 | locus YGL253W, strain hxk2, hits give low values 1.02 | locus YHR013C, strain ard1, hits give low values 1.02 | locus YHR027C, strain rpn1, hits give low values 1.01 | locus YHR142W, strain chs7, hits give low values 1 | locus YJL092W, strain hpr5, hits give low values 1.02 | locus YJL095W, strain BCK1 (second series), hits give low values 1.01 | locus YJL115W, strain asf1, hits give low values 1.01 | locus YJL129C, strain trk1, hits give low values 1.02 | locus YJL154C, strain vps35, hits give low values 1.02 | locus YJL164C, strain tpk1, hits give low values 1.03 | locus YJL166W, strain qcr8, hits give low values 1.01 | locus YJL187C, strain SWE1, hits give low values 1.01 | locus YKL160W, strain elf1, hits give low values 1.01 | locus YKR026C, strain gcn3, hits give low values 1.02 | locus YKR091W, strain srl3, hits give low values 1.02 | locus YLL001W, strain dnm1, hits give low values 1.03 | locus YLL026W, hits give low values 1.02 | locus YLL041C, strain sdh2, hits give low values 1.01 | locus YLR027C, strain aat2, hits give low values 1 | locus YLR221C, strain rsa3, hits give low values 1.01 | locus YLR258W, strain gsy2, hits give low values 1.02 | locus YLR262C, strain YPT6 (second series), hits give low values 1.02 | locus YLR320W, strain mms22, hits give low values 1.03 | locus YLR342W, strain FKS1, hits give low values 1.01 | locus YLR357W, strain rsc2, hits give low values 1.02 | locus YLR370C, strain arc18, hits give low values 0.995 | locus YLR384C, strain iki3, hits give low values 1.01 | locus YML120C, strain ndi1, hits give low values 1.02 | locus YMR058W, strain fet3, hits give low values 1.01 | locus YMR125W, strain sto1, hits give low values 1.03 | locus YMR129W, hits give low values 1.01 | locus YMR205C, strain PFK2, hits give low values 1.02 | locus YMR231W, strain pep5, hits give low values 1 | locus YNL071W, strain lat1, hits give low values 1.01 | locus YNL209W, strain ssb2, hits give low values 1.01 | locus YNL248C, strain rpa49, hits give low values 1.01 | locus YNL322C, strain KRE1 (second series), hits give low values 1.01 | locus YNR049C, strain mso1, hits give low values 1.02 | locus YOR001W, strain rrp6, hits give low values 1.01 | locus YOR070C, strain gyp1, hits give low values 1.01 | locus YOR080W, strain dia2, hits give low values 1.02 | locus YOR083W, strain WHI5, hits give low values 1.02 | locus YOR106W, strain vam3, hits give low values 1 | locus YOR265W, strain rbl2, hits give low values 1.01 | locus YOR270C, strain vph1, hits give low values 1.02 | locus YOR290C, strain snf2, hits give low values 1.02 | locus YPL051W, strain arl3, hits give low values 1.01 | locus YPL078C, strain atp4, hits give low values 1.02 | locus YPL106C, strain sse1, hits give low values 1 | locus YPL240C, strain hsp82, hits give low values 1.02
